TcdB GH inh: inhibitors of Clostridioides difficile toxin B glycohydrolase | TcdB glycohydrolase enzymatic assay, plate reader | inhibition, % at 9.99 µM | actives 0.24% (n = 350,000) | P18177; in the data active = inhibition above about 10%
Anthrax LF prot: blocks Bacillus anthracis lethal factor protease; P15917; inhibition, % at 10 µM; actives 0.12% (n = 360,000); multiplex microsphere protease cleavage assay, LF; AID 588501; also: plate controls were buffer without enzyme for full effect and enzyme alone for no effect
Target sequence (P15917 whole entry, looked up): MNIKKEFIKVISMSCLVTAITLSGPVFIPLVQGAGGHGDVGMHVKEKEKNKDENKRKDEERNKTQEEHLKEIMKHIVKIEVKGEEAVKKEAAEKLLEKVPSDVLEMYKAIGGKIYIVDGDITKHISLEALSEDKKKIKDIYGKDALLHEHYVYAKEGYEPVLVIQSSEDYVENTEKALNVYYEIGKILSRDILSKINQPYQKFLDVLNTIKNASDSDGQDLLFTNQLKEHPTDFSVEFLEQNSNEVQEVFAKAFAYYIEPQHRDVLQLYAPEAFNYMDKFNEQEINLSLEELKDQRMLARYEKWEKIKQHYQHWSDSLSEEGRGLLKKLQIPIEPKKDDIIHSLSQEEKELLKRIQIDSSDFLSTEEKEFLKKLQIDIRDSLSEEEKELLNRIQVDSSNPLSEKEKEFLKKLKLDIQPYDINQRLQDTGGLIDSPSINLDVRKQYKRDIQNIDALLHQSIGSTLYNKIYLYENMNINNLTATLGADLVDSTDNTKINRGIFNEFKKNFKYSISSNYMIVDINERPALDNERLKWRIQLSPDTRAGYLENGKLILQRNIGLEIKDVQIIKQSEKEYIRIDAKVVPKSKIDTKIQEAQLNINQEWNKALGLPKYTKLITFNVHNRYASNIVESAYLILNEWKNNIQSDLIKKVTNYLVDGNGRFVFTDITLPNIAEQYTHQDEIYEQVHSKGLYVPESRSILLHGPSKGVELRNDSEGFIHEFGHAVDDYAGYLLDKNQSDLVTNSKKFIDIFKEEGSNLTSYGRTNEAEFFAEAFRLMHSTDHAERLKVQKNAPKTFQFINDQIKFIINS
BoNT F protease: inhibitors of Botulinum neurotoxin F light chain protease; Multiplex microsphere protease cleavage assay, flow cytometry; inhibition, % at 10 µM; actives 0.22% (n = 360,000); in the data active = inhibition above about 35%, passing the limit was not always enough; inconclusive = no clear call, values can overlap the other calls; also: plate controls were buffer without enzyme for full effect and enzyme alone for no effect
BoNT-A LC inh2: BoNT A light chain protease inhibition; multiplex microsphere protease substrate cleavage, flow cytometry; AID 588499; inhibition, % at 10 µM; actives 0.17% (n = 360,000); also: plate controls were buffer without enzyme for full effect and enzyme alone for no effect
Bead autofluor: flagged as autofluorescent in microsphere protease counterscreen; compound autofluorescence counterscreen, microsphere flow cytometry; stronger effect = higher value; fluorescence intensity (no concentration beside the values); actives 3.1% (n = 360,000); AID 624483; in the data active = fluorescence intensity above about 16000; inconclusive = no clear call, values can overlap the other calls
Starred values were filed as active, the others as inactive; u = inconclusive; x = no result shown. Only a selection was taken, and hits are over-represented in it overall. Rule as the data show it, unless noted: active = inhibition above about 30%; inconclusive = no clear call, values can overlap the other calls; inactive = below that.

SMILES | TcdB GH inh | Anthrax LF prot | BoNT F protease | BoNT-A LC inh2 | Bead autofluor
CO[C@H]1CN(C)C(=O)c2ccc(NC(=O)C3CCC3)cc2OC[C@@H](C)N(Cc2ccncc2)C[C@H]1C | 2 | x | x | x | x
C#CCNC(=O)C1=C[C@@H](C(C)(C)C)[C@H](CCCO)[C@@H](OCC)O1 | -3 | x | x | x | x
Cc1cc(C(=O)NCCCOC(C)C)c2ccccc2n1 | x | 1 | 2 | 0 | 22118*
CCCCn1c(O)c(C(CC)=NCCCN(C)C)c(=O)[nH]c1=O | x | 0 | 3 | 1 | 16159*
Cc1ccc(C(=O)Nc2nc3ccccc3s2)s1 | x | -1 | -1 | -1 | 22825*
CCOCCCn1c(SCC(=O)NCc2ccco2)nc2c(sc3ccccc32)c1=O | 2 | -11 | 6 | 0 | 9584
COCC#Cc1ccc2c(c1)O[C@H](CN(C)C)[C@H](C)CN([C@H](C)CO)S2(=O)=O | 0 | x | x | x | x
O=C(Nc1ncc2c(n1)-c1ccccc1OC2)c1ccc(Cl)cc1Cl | x | -1 | 1 | 1 | 16392*
FC(F)(F)c1cccc(Cn2nnnc2-c2cccc(C(F)(F)F)c2)c1 | x | 0 | -8 | u | 24655*
O=C(COc1ccc(S(=O)(=O)NC2CCCCC2)cc1Cl)Nc1ccc2c(c1)OCO2 | x | -3 | -7 | -4 | 25024*
COc1ccc(S(=O)(=O)N(C)C[C@H]2Oc3c(NC(=O)Nc4cccc5ccccc45)cccc3C(=O)N([C@@H](C)CO)C[C@@H]2C)cc1 | 1 | x | x | x | x
N#Cc1cc2c(nc1SCC(=O)Nc1nccs1)CCCCC2 | 0 | -7 | -5 | -3 | 20116*
Cc1ccc(S(=O)(=O)N(C)C[C@H]2OCCCC[C@@H](C)Oc3ccc(NC(=O)c4ccncc4)cc3C(=O)N([C@H](C)CO)C[C@@H]2C)cc1 | 0 | x | x | x | x
COc1ccc(N(CC(=O)N/N=C/c2ccc(-c3ccc([N+](=O)[O-])cc3)o2)S(=O)(=O)c2ccc(C)cc2)cc1 | 0 | 22 | 17 | 20 | 8056
CC(C)C(C)NC(=O)COc1ccc(-c2ccccc2)cc1 (stereo unspecified) | x | 0 | -2 | -1 | 3076
CC1CCCCC1NC(=O)c1ccc(N2CCCC2=O)cc1 (stereo unspecified) | x | 0 | 1 | u | 22649*
COc1cccc(C2CC(c3ccccc3Cl)Nc3ncnn32)c1 (stereo unspecified) | x | -7 | 5 | 4 | 18432*
CCOC(=O)Cc1csc(NC(=O)c2ccco2)n1 | x | -6 | 0 | 1 | 20219*
COc1ccccc1CC(=O)Nc1ccc(S(=O)(=O)N2CCCCC2)cc1 | 1 | -11 | 6 | 0 | 4278
COc1ccc(-c2nc3ccc([N+](=O)[O-])cc3[nH]2)cc1 | 14* | -2 | -6 | 0 | 2475
CCOC(=O)c1cc(-c2ccc(Cl)cc2)nc2c1c(C)nn2CCC#N | x | 5 | -1 | 1 | 3036
COc1cc(NC(=O)CSc2nc3[nH]ncc3c(=O)n2-c2ccc(Cl)cc2)cc(OC)c1 | -6 | -1 | 1 | 2 | 5257
CCN1CCN(C(=O)c2ccc3c(=O)n(Cc4ccccc4OC)c(=S)[nH]c3c2)CC1 | x | -5 | 7 | 7 | 18735*
Cc1cc(C(=O)Nc2ccccn2)cs1 | x | -2 | 0 | 0 | 22600*
C[C@@H]1CCCCO[C@@H](CN(C)C(=O)Nc2ccccc2)[C@H](C)CN([C@H](C)CO)C(=O)c2cc(NS(=O)(=O)c3cccs3)ccc2O1 | 0 | x | x | x | x
SMILES | TcdB GH inh | Anthrax LF prot | BoNT F protease | BoNT-A LC inh2 | Bead autofluor
Cc1ccc(C)n1-c1ccc(-n2cnnn2)cc1 | x | 0 | 0 | 1 | 16233*
CCCc1nnc(NC(=O)Cn2c(=O)oc3cc(Br)ccc32)s1 | x | -1 | 4 | 2 | 21386*
O=C(NCCCn1ccnc1)c1c(F)cccc1F | 0 | -2 | 3 | 1 | 5315
COc1ccc(Cl)cc1NC(=O)C1CCCN(c2cc(C)nc3ncnn23)C1 (stereo unspecified) | x | -2 | -3 | 0 | 9706
FC(F)(F)c1cc(C(F)(F)F)c2ccc(N3CCN(c4ccc(Cl)cc4)CC3)nc2n1 | x | -2 | 4 | 3 | 21584*
COc1ccc2nc(NC(=O)C3COc4ccccc4O3)sc2c1 (stereo unspecified) | 0 | -2 | -10 | 1 | 5483
Cc1nnc(C)n1/N=C/c1ccc(C(=O)O)cc1 | 0 | 3 | 1 | 0 | 22576*
O=C(NC1CCCCC1)c1ccc(NS(=O)(=O)c2cccc3cccnc23)cc1 | 0 | -1 | -3 | -1 | 4666

Source: PubChem
